Sampled rows, rich in hits. Any-hit rate of the full collection: about 19%.
TDP1 cell CPT: qHTS for Inhibitors of human tyrosyl-DNA phosphodiesterase 1 (TDP1): qHTS in cells in presence of CPT. Potency, µM (doses to about 46.2 µM), for the others: top-dose activity change, negative = growth inhibition, actives largely listed as inhibitors. AID 686979, 2013. chicken DT40 Tdp1-/-;hTDP1 cells + 20 nM CPT, ATP luminescence, 48 h. 12% of 420,000 active; further: potency means the concentration at half of the fitted maximal effect; on the % scale 0 is the no-effect control and ±100 the full control effect; nearly all actives have a fitted effect of over 55% in size
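Cell growth measured by CellTiter-Glo luminescence after a minimum 48 h, 37 C compound exposure with 20 nM CPT in Tdp1-knockout DT40 cells stably expressing hTDP1, seeded 400/well; qHTS titration format.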
TGFb inhibitor: qHTS for Inhibitors of TGF-b. HepG2 CAGA-GFP TGF-b/SMAD3 reporter, GFP fluorescence, 18 h; TGF-beta stimulated, 500 pg/mL final. Potency, µM (titrated, usually from 46.1 µM), for inactives: top-dose activity, negative = inhibition, most hits filed as inhibitors. 1.2% of 410,000 active; further: potency means the concentration at half of the fitted maximal effect; on the % scale 0 is the no-effect control and ±100 the full control effect; nearly all actives have a fitted effect of over 65% in size
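Cell-based qHTS in HEPG2 carrying a CAGA-GFP Smad reporter; compounds added before 500 pg/mL final TGF-beta, 18 h incubation at 37 degrees C, GFP fluorescence quantified per cell by imaging cytometry.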
TDP1 block: qHTS Assay for Inhibitors of Tyrosyl-DNA Phosphodiesterase (TDP1). Tyrosyl-DNA phosphodiesterase 1 (Homo sapiens), Q9NUW8. recombinant TDP1, AlphaScreen DNA substrate cleavage. Potency, µM (highest dose often 130 µM), without a hit: top-dose activity change, negative = inhibition, actives largely listed as inhibitors. 0.28% of 350,000 active; further: potency means the concentration at half of the fitted maximal effect; on the % scale 0 is the no-effect control and ±100 the full control effect; nearly all actives have a fitted effect of over 40% in size
Target sequence (Q9NUW8 whole entry, looked up): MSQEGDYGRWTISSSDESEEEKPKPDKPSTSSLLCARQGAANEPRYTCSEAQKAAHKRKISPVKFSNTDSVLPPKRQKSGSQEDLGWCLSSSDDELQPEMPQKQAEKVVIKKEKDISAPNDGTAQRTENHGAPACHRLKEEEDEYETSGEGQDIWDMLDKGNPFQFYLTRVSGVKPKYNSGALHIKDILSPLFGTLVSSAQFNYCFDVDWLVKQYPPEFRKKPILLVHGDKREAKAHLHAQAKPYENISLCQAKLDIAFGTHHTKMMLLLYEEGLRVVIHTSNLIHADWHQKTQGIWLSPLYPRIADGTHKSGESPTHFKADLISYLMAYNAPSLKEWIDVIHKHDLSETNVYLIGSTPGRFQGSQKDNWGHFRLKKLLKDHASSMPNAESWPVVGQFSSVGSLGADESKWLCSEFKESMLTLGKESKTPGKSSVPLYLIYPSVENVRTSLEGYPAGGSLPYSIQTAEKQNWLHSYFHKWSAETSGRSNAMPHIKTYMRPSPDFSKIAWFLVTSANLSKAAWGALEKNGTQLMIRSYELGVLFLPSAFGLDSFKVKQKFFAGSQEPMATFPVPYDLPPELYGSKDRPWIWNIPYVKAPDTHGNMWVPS
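E. coli-derived human Tdp1, 1 nM final. Cpd preinc 15 min RT; substrate 15 nM final, 5 min RT; AS bead mix 10 ug/ml final, 10 min RT. Signal loss = tyrosine-FITC cleavage. No-enzyme wells = max signal.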
IL-1B inflam inh: qHTS for Inhibitors of Inflammasome Signaling: IL-1-beta AlphaLISA Primary Screen; activity change, % at 57.5 µM; THP-1 LPS/ATP IL-1B secretion, AlphaLISA, 16 h; active compounds read low; AID 743279, 2014; 4.7% of 360,000 active; in the data active means activity change below about -50%; inconclusive means mostly about -30% to -49%; further: on the % scale 0 is the no-effect control and ±100 the full control effect
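Secreted IL-1B measured by AlphaLISA bead assay after 16 h compound exposure of THP-1 cells; compounds (final up to 57.5 uM) added 1 h before LPS (250 ng/mL) and ATP (1.25 mM) stimulation; lower signal means less secretion.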
TDP1 cell noCPT: qHTS for Inhibitors of human tyrosyl-DNA phosphodiesterase 1 (TDP1): qHTS in cells in absence of CPT; DT40 Tdp1-/- hTDP1 cells, no CPT, ATP luminescence, 48 h; Potency, µM (top dose mostly 46.2 µM), for inactives: top-dose activity change, negative = growth inhibition, actives largely listed as inhibitors; 15% of 420,000 active; AID 686978, 2013; further: potency means the concentration at half of the fitted maximal effect; on the % scale 0 is the no-effect control and ±100 the full control effect; nearly all actives have a fitted effect of over 55% in size
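Camptothecin absent (DMSO only). Human TDP1-complemented DT40 knockout cells, 400 cells/well, 37 °C for minimum 48 hr; ATP measured via CellTiter-Glo, 30 min dark incubation, luminescence.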
HepG2 tox-1: qHTS for Inhibitors of TGF-b: Cytotox Counterscreen; HepG2 CAGA-GFP viability, ATP luminescence, 18 h; Potency, µM (top dose mostly 46.1 µM), inactives show top-dose activity change, negative = cytotoxicity, most hits filed as cytotoxic; 0.76% of 410,000 active; further: potency means the concentration at half of the fitted maximal effect
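HepG2 CAGA-GFP cells (1000/well, DMEM with 1% FBS) received compound, then TGF-beta at 500 pg/mL final, and were incubated 18 hours at 37 degrees C. Viability was read by CellTiter-Glo luminescence. Media-only wells were set as complete cell-killing and DMSO as no toxicity.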
TGFb confirm: qHTS for Inhibitors of TGF-b: Confirmation of Cherry Picks; HepG2 CAGA-GFP TGF-b reporter, GFP fluorescence, 18 h; cells stimulated with TGF-beta, 500 pg/mL; shares compounds with TGFb inhibitor; AID 720534, 2013; 63% of 1,600 active; Potency, µM (series often up to 46.1 µM), without a hit: top-dose activity, negative = inhibition, most hits filed as inhibitors; further: potency means the concentration at half of the fitted maximal effect; on the % scale 0 is the no-effect control and ±100 the full control effect; nearly all actives have a fitted effect of over 65% in size
HepG2 tox-2: qHTS for Inhibitors of TGF-b: Cytotox Counterscreen for Cherry Picks; AID 720535, 2013; 27% of 1,600 active; Potency, µM (doses to about 46.1 µM), for inactives: at the top dose activity, negative = cytotoxicity, hits mostly inhibitors; shares compounds with TGFb inhibitor; HepG2 CAGA-GFP viability, ATP luminescence, 18 h; cells stimulated with TGF-beta, 500 pg/mL; further: potency means the concentration at half of the fitted maximal effect; on the % scale 0 is the no-effect control and ±100 the full control effect; nearly all actives have a fitted effect of over 70% in size
CCL64 TGFb inh: qHTS for Inhibitors of TGF-b: CCL64 Cells Orthogonal Assay for Cherry Picks; 41% of 1,600 active; AID 720536, 2013; shares compounds with TGFb inhibitor; CCL64 CAGA-GFP reporter, TGF-b stimulated, GFP fluorescence, 18 h; Potency, µM (series often up to 46.1 µM), for inactives: at the top dose activity, negative = inhibition, hits mostly inhibitors; further: potency means the concentration at half of the fitted maximal effect; nearly all actives have a fitted effect of over 65% in size
TGFb COP inh: qHTS for Inhibitors of TGF-b: Hit Validation in HepG2 Cells using COP promoter. shares compounds with TGFb inhibitor. HepG2 COP-GFP TGF-b reporter, GFP fluorescence, 18 h; cells stimulated by added recombinant TGF-beta. Potency, µM (doses to about 46.1 µM), for the others: top-dose activity, negative = inhibition, usual class: inhibitors. 3% of 1,600 active. AID 720537, 2013; further: potency means the concentration at half of the fitted maximal effect; nearly all actives have a fitted effect of over 70% in size
The depositor's hits bear a star; i = inactive; ? = inconclusive; nt = not tested or not shown; ! = not confirmed by another sample; [ ] = dose if it differs, or a comment. Unless noted, the call rests on the fitted dose curve; in most records, active means well fitted curve in the direction sought with a large enough effect; inconclusive means small, poorly fitted or top-dose-only effect, or another doubt; inactive means no such curve, though single readings can be large; an effect the other way counts as inactive or inconclusive.

SMILES | TDP1 cell CPT | TGFb inhibitor | TDP1 block | IL-1B inflam inh | TDP1 cell noCPT | HepG2 tox-1 | TGFb confirm | HepG2 tox-2 | CCL64 TGFb inh | TGFb COP inh
O=[N+]([O-])c1ccc(O[C@@H]2O[C@H](CO)[C@@H](O)[C@H](O)[C@H]2F)c([N+](=O)[O-])c1 | nt | nt | 6% | nt | nt | nt | nt | nt | nt | nt
CC(=O)OC1(C)CC(C)C(=O)C(C(O)CC2CC(=O)NC(=O)C2)C1 (stereo not drawn) | 0.18µM* | -92% | nt | -109* | 0.21µM* | -33% | 0.052µM* | 0.13µM* | 0.021µM* | 5%
COP(=O)(NC(=O)C(Cl)(Cl)Cl)OC | -3% | -9% | nt | -17 | -16% | -4% | nt | nt | nt | nt
C[C@H]1CCC/C=C/[C@@H]2C[C@H](O)C[C@H]2[C@H](O)/C=C/C(=O)O1 | 0.58µM* | 0.13µM*! | 4% | -53* | 0.65µM* | -32% | 0.12µM* | ? | ? | 64%
O=Cc1cn(Cc2ccccc2F)c2ccccc12 | 21µM* | 0.89µM* | 5% | ? | 15µM* | -28% | 0.46µM* | 1µM* | 0% | -6%
Oc1ccc2c3c1O[C@H]1[C@H](O)CC[C@@]4(O)[C@@H](C2)N(CC2CC2)CC[C@]314 | nt | nt | 8% | nt | nt | nt | nt | nt | nt | nt
COP(=O)(/C=C/c1ccccc1)C(O)c1ccc(F)cc1 (stereo not drawn) | -1% | 6% | 7% | 7 | -16% | -82% | nt | nt | nt | nt
Cc1cccc(N2CCC3(CC2)C(=O)NC(=O)NC3=O)c1 | 4% | 0% | nt | 2 | 0% | 0% | nt | nt | nt | nt
NC(=S)c1cn(C2OC(CO)C(O)C2O)c2ncnc(N)c12 (stereo not drawn) | 0.13µM* | 0.32µM* | 3% | -100* | 0.16µM* | -37% | 0.26µM* | 0.16µM* | 0.46µM* | 44%
COc1ccc(-n2nnnc2C(c2ccccc2OC(F)(F)F)N2CCC(n3c(=O)[nH]c4ccccc43)CC2)cc1 (stereo not drawn) | 21µM* | 11µM* | nt | nt | 18µM* | -6% | 5.8µM* | ? | ? | 66%
CCCCn1c(N)c(C(=O)NCc2cccs2)c2nc3ccccc3nc21 | -18% | 10µM* | -5% | -58* | ? | -82% | ? | -25% | ? | 6%
COc1ccc(-c2nn(-c3ccccc3)cc2C(=O)N2c3ccc(C)cc3C3CN(C)CCC32)cc1 (stereo not drawn) | ? | 10µM* | 1% | ? | 26µM* | -42% | -7% | -25% | ? | 8%
COc1cc(C(=O)N2Cc3ccccc3-n3nncc3C2)cc(OC)c1OC | -10% | -2% | nt | 47 | -20% | 0% | nt | nt | nt | nt
CC(Oc1ccccc1)C(=O)Nc1ccc(C(=O)OCc2cc(=O)n3nc(C4CC4)sc3n2)cc1 (stereo not drawn) | ? | -4% | 4% | nt | ? | -25% | nt | nt | nt | nt
CC(=O)NCCc1c[nH]c2ccccc12 | 0% | 41% | 7%[56.1 µM] | 5 | ? | 2% | nt | nt | nt | nt
Cc1ccc2oc(=O)n(CC(=O)c3ccc(F)cc3)c2c1 | 5% | -14% | 5% | 0 | -17% | 1% | nt | nt | nt | nt
COC(=O)C1=C(c2ccccc2OCc2ccccc2)C[C@@H]2CC[C@H]1N2C(=O)NCc1ccc(Cl)cc1 | ? | ? | 1% | -30 | ? | 5% | nt | nt | nt | nt
CN(C)C1(CNC(=O)c2ccc(NS(=O)(=O)c3ccc(Cl)c(Cl)c3)cc2)CCCCC1 | ? | -7% | 4% | -17 | ? | -26% | nt | nt | nt | nt
CC1([N+](=O)[O-])COP(=O)(Nc2cccc(F)c2)OC1 (stereo not drawn) | -2% | -9% | nt | 22 | 6% | -23% | nt | nt | nt | nt
COc1ccc(-n2nnnc2C(CCc2ccccc2)N2CCC(n3c(=O)[nH]c4ccccc43)CC2)cc1 (stereo not drawn) | ? | 11µM* | nt | nt | 23µM* | -20% | ? | -28% | ? | 8%
CCCCn1c(O)c(C(CC)=Nc2ccc(OC)cc2OC)c(=O)[nH]c1=O | ? | -11% | 3% | -9 | ? | -5% | nt | nt | nt | nt
NC(=Nc1ccccc1)Nc1ccccc1 | ? | 8.9µM* | 9% | 21 | ? | -8% | 9.2µM* | ? | ? | 44%
Cc1cccc2c3c(ccc12)C1=C(C(=O)C3=O)[C@@H](C)CO1 | nt | nt | 18% | nt | nt | nt | nt | nt | nt | nt
CCCC1(CCC)C(=O)NC(=Nc2ccccc2)NC1=O | -14% | 4% | 0% | -1 | -12% | 2% | nt | nt | nt | nt
Cc1o[nH]c(=O)c1C[C@@H](N)C(=O)O | 1% | 31% | -3% | nt | -1% | -15% | nt | nt | nt | nt
Nc1ncnc2c1ccn2[C@@H]1O[C@H](CO)[C@@H](O)[C@H]1O | 0.021µM* | 0.45µM* | 4% | -110* | 0.15µM* | 1µM* | 0.58µM* | 0.92µM* | 0.82µM* | 45%
